Screening results from PubChem BioAssay.
Compounds with a hit are over-represented: about 5.4% of the library has one in this group of screens.
FMDV antiviral – blocks foot and mouth disease virus; AID 1159524; Potency, µM (highest dose often 57.9 µM), without a hit: top-dose activity change, negative = inhibition, most hits filed as inhibitors; actives 1.2% (n = 410,000); FMDV antiviral cell-based qHTS; calls by dose curve; tested in HEK293T cells; further: read-out not given here; nearly all actives have a fitted effect of over 45% in size
VACV Venus inh – vaccinia inhibition (Venus reporter) | Vaccinia virus Venus reporter expression, fluorescence | Potency, µM (top dose mostly 36.5 µM), without a hit: at the highest dose activity change, negative = inhibition, most hits filed as inhibitors | actives 0.46% (n = 330,000) | AID 720580; calls by dose curve; tested in A549 cells; further: nearly all actives have a fitted effect of over 30% in size
Vaccinia mCherry – inhibitors of vaccinia virus infection (mCherry reporter signal); Vaccinia virus mCherry reporter infection, fluorescence; Potency, µM (highest dose often 36.5 µM), for inactives: top-dose activity change, negative = inhibition, most hits filed as inhibitors; actives 0.63% (n = 310,000); AID 720579; calls by dose curve; tested in A549 cells; further: nearly all actives have a fitted effect of over 35% in size
LASV entry inh – blocks Lassa virus binding to or entry into cells; Lassa virus pseudotype entry inhibition, cell reporter; Potency, µM (highest dose often 37.9 µM), for the others: top-dose activity change, negative = inhibition, actives largely listed as inhibitors; actives 1.2% (n = 300,000); AID 540256; calls by dose curve; tested in HEK293 cells; further: nearly all actives have a fitted effect of over 50% in size
Sm TGR inh – inhibitors of Schistosoma mansoni thioredoxin glutathione reductase. Potency, µM (top dose mostly 114 µM), for the others: top-dose activity change, negative = inhibition, most hits filed as inhibitors. purified TGR, DTNB reduction, TNB absorbance 405 nm. actives 3% (n = 360,000). AID 485364; active means well fitted inhibition curve with a large enough effect; inconclusive means small, poorly fitted or top-dose-only effect; inactive means no such curve, though single readings can be large or run the other way; further: nearly all actives have a fitted effect of over 60% in size
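TGR 20 nM + NADPH 100 uM (dispensed conc.), cpd preinc 15 min RT; start with NADPH (500 uM addition) then DTNB (15 mM addition). Kinetic TNB absorbance, 405 nm filter. Four-parameter Hill fit across titration.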
Marburg entry inh – blocks Marburg virus binding to or entry into cells. Marburg virus pseudotyped entry inhibition, cell reporter. Potency, µM (doses to about 37.8 µM), for the others: top-dose activity change, negative = inhibition, most hits filed as inhibitors. actives 1.8% (n = 300,000). AID 540276; calls by dose curve; tested in HEK293 cells
Numbers without * were called inactive; i = inactive; ? = inconclusive; / = not tested or not shown; ! = not active in a repeat; [ ] = remark or other dose. On the % scale 0 is the no-effect control and ±100 the full control effect; potency means the concentration at half of the fitted maximal effect.

SMILES	FMDV antiviral	VACV Venus inh	Vaccinia mCherry	LASV entry inh	Sm TGR inh	Marburg entry inh
CCN(C(=O)CSc1ncc(S(=O)(=O)c2ccc(C)c(Cl)c2)c(=O)[nH]1)c1cccc(C)c1	11.8%	-7.3%	-4.2%	-8.1%[46.1 µM]	-3.5%	/
COc1ccc(S(=O)(=O)Nc2cc(SCC(=O)O)c(O)c3ccccc23)cc1	-48.8%	/	/	/	3.55µM*	0.0%
COc1cc2cc(C(c3nnnn3C3CCCC3)N3CCCCCC3)c(=O)[nH]c2cc1OC (configuration not stated)	7.4%	/	/	1.4%	35.5µM*	-10.3%
Oc1ccc(/C=N/N2CCCCC2)c(O)c1O	3.6%	1.6%	-5.8%	-5.9%	35.5µM*	-0.4%[46.1 µM]
CCN(CC)CCCN1C(=O)C(O)=C(C(=O)c2ccc(C)o2)C1c1cccs1 (configuration not stated)	/	/	/	/	44.7µM*	2.0%
CS/C(=C\[N+](=O)[O-])Nc1ccccc1	-21.9%	1.3%	-8.0%	12.5%	0.251µM*	15.4%
CSCCC(NC(=O)C1CCCCC1)C(=O)Nc1ccc(F)c(Cl)c1 (configuration not stated)	15.1%	-14.4%	-14.9%	23.2%[46.1 µM]	-7.9%	?
Cc1ccc(C(=O)N2CC=C(c3ccccc3)CC2)o1	1.4%	-7.0%	i	-3.2%	28.2µM*	0.4%[46.1 µM]
COc1ccc(-c2cc3nc(-c4ccccc4)cc(N4CCCC(O)C4)n3n2)cc1 (configuration not stated)	-10.2%	?	12.6µM*	/	0.2%	/
Cn1c(NCc2ccco2)nc2c1c(=O)n(Cc1ccc(Cl)c(Cl)c1)c(=O)n2C	31.6µM*	-8.2%	/	-23.1%	6.1%	-23.7%[46.1 µM]
C[C@@H](C(=O)Nc1ccc2ccccc2c1)[C@@H]1C[C@@]1(C)[C@@H](NC(=O)c1ccccc1)c1ccccc1	1.3%	-21.0%	-4.8%	0.6%	4.8%	-28.7%
CC(=O)c1ccc(NC(=O)CSc2ccc3nnc(CCNS(=O)(=O)c4ccc(C)cc4)n3n2)cc1	-15.5%	-1.7%	-6.9%	12.8%[46.1 µM]	-3.2%	/
O=C(CCc1ccc(O)c(O)c1)N/N=C/c1cc2c(cc1[N+](=O)[O-])OCO2	-19.5%	/	/	/	15.8µM*	/
C1=C/C(=C2/C=Cc3ccccc32)c2ccccc2N1	/	-46.2%	-18.1%	/	/	/
CCC1CN(Cc2cn[nH]c2-c2ccc(F)cc2)Cc2cc(OC)ccc2O1 (configuration not stated)	?	-16.0%	-13.5%	/	/	/
O=[N+]([O-])c1c(NCCCO)cc(Sc2ccc(Cl)cc2)c2nonc12	25.1µM*	-19.0%	-3.1%	?	5.62µM*	11.2µM*
COc1ccc(NC(=S)Nc2ccc3nc(C)c(C)nc3c2)cc1	-10.3%	/	/	0.6%	22.4µM*	-23.4%
COc1ccc(NC(=O)c2cnc3sc(N4CCOCC4)nn3c2=O)c(OC)c1	-19.6%	3.6%	1.9%	8.4%[46.1 µM]	5.8%	/
Cc1cc(C)n([C@@H]2CCCC[C@H]2OC(=O)c2ccccc2)n1	/	/	/	/	/	-7.0%[46.1 µM]
C=CCn1c(SC(F)F)nc2scc(-c3ccco3)c2c1=O	-1.4%	-26.4%	?	?	50.1µM*	?
Fc1cccc(CSc2nc(NCCc3ccccc3)c3ccccc3n2)c1	-29.1%	-14.5%	-14.4%	-2.8%[46.1 µM]	1.0%	/
CC(CCC(=O)OC[C@H]1O[C@H](C#Cc2ccccc2)C=C[C@H]1Oc1ccc(C)cc1)=NO[C@@H](C)c1cn([C@H](CO)Cc2ccccc2)nn1	/	/	/	?	/	8.5%[14.2 µM]
Cc1nn(-c2ccccc2Cl)c(Cl)c1/C=N/Nc1nc2ccccc2s1	0.0009µM*	5.3%	-12.3%	1.12µM*	-0.8%	0.0326µM*
CC(C)Cc1cc(-c2ccco2)c(C#N)c(N)n1	14.5%	23.8%	-12.7%	-13.3%	35.5µM*	-19.2%
CCn1nnc2cc(C(=O)Nc3cccc(C)c3C)ccc21	14.7%	-10.6%	-19.5%	-15.7%[46.1 µM]	-2.7%	/
SMILES	FMDV antiviral	VACV Venus inh	Vaccinia mCherry	LASV entry inh	Sm TGR inh	Marburg entry inh
O=C(CNC(=O)c1ccccc1)NCCc1ccc(O)c(O)c1	/	/	/	/	3.16µM*	/
CC(C(=O)NCc1ccccc1F)n1ccc2cc(S(=O)(=O)N3CCCC3)ccc21 (configuration not stated)	?	-23.6%	i	-1.2%[46.1 µM]	5.0%	/
CC(=O)NC(c1ccco1)c1ccc2cccnc2c1O (configuration not stated)	2.1%	?	/	?	-18.3%	?
COc1cc(OC)c(NC(=O)N2CCSc3ccccc32)cc1Cl	-26.9%	-1.9%	-14.8%	-13.9%[46.1 µM]	-4.5%	/
O=C(CSc1n[nH]c(-c2ccccn2)n1)Nc1ccccc1F	-1.5%	?	28.2µM*	/	-0.5%	?
C/C=C1/C(=O)C[C@@H]2[C@H]3CCC4=CC(=O)CC[C@]4(C)[C@@H]3CC[C@]12C	-12.0%	-14.4%	-1.4%	/	/	/
CSc1ccc(CNC(=O)c2cc3c(=O)n(Cc4ccco4)ccc3nc2C)cc1	-19.4%	-3.9%	-7.3%	?	44.7µM*	/
CCN(CC)c1ccc(N=Cc2ccc([N+](=O)[O-])o2)cc1	-9.4%	?	?	?	35.5µM*	?
Cc1c(Cl)cccc1NC(=O)CCC(=O)NNC(=O)c1ccccc1	-14.1%	-8.0%	-0.7%	2.1%	-2.9%	8.4%
CC(=O)c1cn(Cc2ccccc2C#N)c2ccccc12	?	-5.9%	i	3.55µM*	32.0%	?
COC(C/C=C/C(=O)COCc1ccccc1)OC	-3.8%	-12.4%	-11.3%	/	15.8µM*	/
CCN(c1ccccc1)S(=O)(=O)c1nnc(NC(=O)c2ccco2)s1	21.2%	-14.1%	-6.1%	8.9%[46.1 µM]	20µM*!	/
Cc1c(CCCl)c(Cl)n2c(nc3ccccc32)c1C#N	3.55µM*	?	?	11.2µM*	/	5.01µM*
c1csc(-c2csc3nc(CN4CCOCC4)nc(NCc4ccc5c(c4)OCO5)c23)c1	?	/	/	-13.3%	-19.7%	18.3µM*
COc1cc2nc(CN3CCN(S(=O)(=O)c4ccccc4)CC3)[nH]c(=O)c2cc1OC	-10.0%	-17.8%	i	-1.6%	-3.1%	0.3%
COc1cc(OC)cc(N2C(=O)N(Cc3ccc(C(C)(C)C)cc3)c3ccccc3S2(=O)=O)c1	0.0%	-2.7%	9.9%	-25.2%[46.1 µM]	12.8%	/
CN1CCc2c(sc3c2C(=O)NC(c2cccs2)N3)C1 (configuration not stated)	/	1.8%	-6.9%	27.1%	-21.1%	16.3%
Cc1ccc(C)c(-c2nnc(NC(=O)C3=COCCO3)o2)c1	18.1%	3.9%	-23.4%	-0.6%	2.5%	?
CCN(CC)CCNC(=O)c1ccc(NC(=O)Cc2cccc3ccccc23)cc1	2.1%	-11.8%	-5.1%	-12.0%[46.1 µM]	-5.7%	11.2µM*
CN1CCC2=C[C@@H](O)[C@@H]3OC(=O)c4cc5c(cc4C3C21)OCO5 (some centres not stated)	-18.4%	/	/	/	/	/
COC(=O)c1ccc(NC(=O)CC2C(=O)N(c3ccc(C)cc3)C(=O)N2Cc2ccc(OC)cc2)cc1 (configuration not stated)	1.3%	-3.2%	-13.6%	-1.0%[46.1 µM]	4.3%	/
COc1ccc(-c2nc3cc(F)ccc3cc2CN(C(=O)c2ccc3c(c2)OCO3)C2CC2)cc1	-9.4%	-5.1%	-0.2%	/	/	/
CCOC(=O)c1ccc(N2CCN(c3ccccc3F)CC2)c(NC(=O)Nc2ccc(Cl)c(Cl)c2)c1	25.1µM*	?	?	?	6.7%	/
